Data on 17 molecules can be found in PubChem BioAssay (EPA / NIEHS).

The target in assay [1] is human Retinoid X Receptor beta (RXRb), RXRB (gene 6257) (UniProt P28702). The assay can be described thus: ATG_RXRb_TRANS: Attagene TRANS-FACTORIAL HepG2 Assay for human Retinoid X Receptor beta (RXRb) (AID 2283013; active means hit-call score of the fitted dose curve at least 0.9, where 1 is the maximum). The essentials: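 HepG2 cells were transiently transfected with multiplexed GAL4-UAS reporters and a chimeric RXRb-Gal4 construct, then exposed for 24 h. Reporter mRNA was quantified by RT-PCR, FAM labeling, HpaI digestion and capillary electrophoresis; gain of signal was scored against DMSO.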

Read-out in assay [2]: E-selectin (Homo sapiens) (UniProt P16581)
Kind of assay: BSK_3C_Eselectin: BioMAP Diversity Plus: 3C Assay for Eselectin Biomarker Activity (AID 2283015).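 On outcome: cell surface E-selectin protein quantified by ELISA 24 h after dosing.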 Particulars: primary human endothelial cells (HUVEC); actives raise or lower the signal. The method, boiled down:
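Endpoint derived by bidirectional fitting against DMSO vehicle; signal is ELISA-detected E-selectin from primary HUVEC at 24 h post-dosing, with parallel SRB staining (0.1% SRB, 560 nm) flagging cytotoxicity.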

Read-out in assay [3]: Interleukin-1 alpha (IL1a), IL1A (gene 3552)
The assay can be described thus: BSK_BE3C_IL1a: BioMAP Diversity Plus: BE3C Assay for Interleukin-1 alpha (IL1a) Biomarker Activity (AID 2283016). Particulars: primary human bronchial epithelial cells; actives raise or lower the signal. The method, boiled down:
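Human primary bronchial epithelial cells, 24 h chemical exposure; IL-1a quantified by ELISA, fitted bidirectionally against DMSO. Cytotoxicity assessed in parallel by SRB total-protein staining at the time of measurement.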

Read-out in assay [4]: Monocyte Chemoattractant Protein-1 (MCP1), CCL2 (gene 6347)
Kind of assay: BSK_3C_MCP1: BioMAP Diversity Plus: 3C Assay for Monocyte Chemoattractant Protein-1 (MCP1) Biomarker Activity (AID 2283017). Particulars: primary human endothelial cells (HUVEC); actives raise or lower the signal. The method, boiled down:
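Using human vascular primary endothelium, researchers measured MCP-1 by ELISA 24 h after treatment, with DMSO serving as negative control for bidirectional fitting.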

Read-out in assay [5]: Monocyte Chemoattractant Protein-1 (MCP1), CCL2 (gene 6347)
Kind of assay: BSK_4H_MCP1: BioMAP Diversity Plus: 4H Assay for Monocyte Chemoattractant Protein-1 (MCP1) Biomarker Activity (AID 2283018). The settings on record: primary human endothelial cells (HUVEC); actives raise or lower the signal. The essentials: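 Human umbilical vein endothelial cells (4H system) exposed to chemicals for 24 h in 96-well format. MCP-1 measured by ELISA; bidirectional fitting against DMSO, with SRB total-protein staining in parallel cultures for cytotoxicity.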

Read-out in assay [6]: Interleukin-8 (IL8), CXCL8 (gene 3576)
The assay can be described thus: BSK_3C_IL8: BioMAP Diversity Plus: 3C Assay for Interleukin-8 (IL8) Biomarker Activity (AID 2283020). Particulars: primary human endothelial cells (HUVEC); actives raise or lower the signal. The essentials:
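Primary human umbilical vein endothelial cells were dosed for 24 h. IL-8 was quantified by ELISA and fitted bidirectionally against DMSO. Cytotoxicity was assessed in parallel cultures by SRB staining at 560 nm.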

Read-out in assay [7]: Monokine induced gamma interferon (MIG), CXCL9 (gene 4283)
Kind of assay: BSK_3C_MIG: BioMAP Diversity Plus: 3C Assay for Monokine induced gamma interferon (MIG) Biomarker Activity (AID 2283021). The settings on record: primary human endothelial cells (HUVEC); actives raise or lower the signal. The essentials:
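HUVEC primary endothelial cultures dosed with chemical; MIG quantified by ELISA at 24 h. Data fitted bidirectionally against DMSO control, with parallel SRB total-protein staining for cytotoxicity.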

Assay [8] addresses human Vitamin D Receptor (VDR), VDR (gene 7421) (UniProt P11473). The assay can be described thus: ATG_VDR_TRANS: Attagene TRANS-FACTORIAL HepG2 Assay for human Vitamin D Receptor (VDR) (AID 2283022; active means hit-call score of the fitted dose curve at least 0.9, where 1 is the maximum). The essentials:
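Multiplexed TRANS reporter in HepG2; 24 h treatment; reporter mRNA by RT-PCR plus capillary electrophoresis; upregulation scored relative to DMSO.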

Read-out in assay [9]: Human Leukocyte Antigen - DR isotype (HLADR), HLA-DRA (gene 3122)
Kind of assay: BSK_3C_HLADR: BioMAP Diversity Plus: 3C Assay for Human Leukocyte Antigen - DR isotype (HLADR) Biomarker Activity (AID 2283019).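 On outcome: ELISA of cell-surface HLA-DR on HUVEC 24 h after dosing.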 Particulars: primary human endothelial cells (HUVEC); actives raise or lower the signal. The essentials: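 Compound added to primary HUVEC cultures, 24 h incubation, then HLA-DR determined by ELISA; endpoint derived by bidirectional fitting relative to DMSO negative control.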

Assay [10] addresses human Thyroid Receptor alpha (THRa1), THRA (gene 7067) (UniProt P10827). Kind of assay: ATG_THRa1_TRANS: Attagene TRANS-FACTORIAL HepG2 Assay for human Thyroid Receptor alpha (THRa1) (AID 2283014; active means hit-call score of the fitted dose curve at least 0.9, where 1 is the maximum). The essentials:
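Measured here is mRNA from a GAL4-UAS reporter in transfected HepG2 cells carrying a Gal4-fused receptor, 24 h post-dose. DMSO served as negative control and baseline.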

Inconclusive results are not listed. Active and inactive are the calls of the source. How the source made its calls, unless noted: active means hit-call score of the fitted dose curve at least 0.9, where 1 is the maximum; inactive means score below 0.9.

Sequence of human Vitamin D Receptor (VDR), VDR (gene 7421) (P11473 whole entry, looked up): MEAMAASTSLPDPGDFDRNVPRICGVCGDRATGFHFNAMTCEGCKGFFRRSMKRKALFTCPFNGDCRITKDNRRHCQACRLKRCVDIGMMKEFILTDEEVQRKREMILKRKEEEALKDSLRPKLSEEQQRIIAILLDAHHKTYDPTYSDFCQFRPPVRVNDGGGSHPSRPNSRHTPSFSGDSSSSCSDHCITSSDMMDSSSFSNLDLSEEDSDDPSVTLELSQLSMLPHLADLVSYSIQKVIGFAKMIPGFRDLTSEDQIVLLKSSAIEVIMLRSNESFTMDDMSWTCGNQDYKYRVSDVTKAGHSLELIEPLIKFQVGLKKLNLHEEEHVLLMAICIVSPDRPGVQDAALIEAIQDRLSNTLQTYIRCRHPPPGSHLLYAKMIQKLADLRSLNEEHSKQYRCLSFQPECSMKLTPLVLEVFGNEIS
Sequence of E-selectin (Homo sapiens) (P16581 whole entry, looked up): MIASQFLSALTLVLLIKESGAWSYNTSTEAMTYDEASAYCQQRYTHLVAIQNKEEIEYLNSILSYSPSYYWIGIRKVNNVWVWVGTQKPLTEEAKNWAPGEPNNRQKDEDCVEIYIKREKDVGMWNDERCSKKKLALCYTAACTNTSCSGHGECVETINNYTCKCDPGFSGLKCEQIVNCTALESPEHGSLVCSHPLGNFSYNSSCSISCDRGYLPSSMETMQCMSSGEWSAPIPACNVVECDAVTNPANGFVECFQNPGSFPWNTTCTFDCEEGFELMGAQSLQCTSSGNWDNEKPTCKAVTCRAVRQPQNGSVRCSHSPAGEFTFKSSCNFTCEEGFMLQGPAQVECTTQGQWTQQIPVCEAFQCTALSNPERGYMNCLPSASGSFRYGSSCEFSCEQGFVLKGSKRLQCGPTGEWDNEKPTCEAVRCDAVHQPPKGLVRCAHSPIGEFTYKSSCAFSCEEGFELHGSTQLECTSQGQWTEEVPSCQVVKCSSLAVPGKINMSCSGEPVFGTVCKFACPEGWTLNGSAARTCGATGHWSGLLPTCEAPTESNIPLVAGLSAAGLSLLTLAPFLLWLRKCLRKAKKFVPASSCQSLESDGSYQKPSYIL
Sequence of human Thyroid Receptor alpha (THRa1), THRA (gene 7067) (P10827 whole entry, looked up, the tested form may be a part): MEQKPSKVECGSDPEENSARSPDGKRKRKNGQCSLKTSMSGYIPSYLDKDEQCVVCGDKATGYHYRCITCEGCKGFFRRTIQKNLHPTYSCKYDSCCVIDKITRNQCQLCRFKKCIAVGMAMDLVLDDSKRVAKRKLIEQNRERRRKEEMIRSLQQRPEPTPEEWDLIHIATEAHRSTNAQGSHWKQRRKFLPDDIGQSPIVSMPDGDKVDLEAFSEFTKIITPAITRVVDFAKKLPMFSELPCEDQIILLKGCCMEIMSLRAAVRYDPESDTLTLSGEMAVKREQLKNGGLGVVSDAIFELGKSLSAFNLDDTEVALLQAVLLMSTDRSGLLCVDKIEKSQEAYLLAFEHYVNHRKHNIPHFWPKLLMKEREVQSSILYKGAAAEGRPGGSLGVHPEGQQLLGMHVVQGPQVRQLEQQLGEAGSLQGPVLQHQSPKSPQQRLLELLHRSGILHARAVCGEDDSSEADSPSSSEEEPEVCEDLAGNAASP
Sequence of human Retinoid X Receptor beta (RXRb), RXRB (gene 6257) (P28702 whole entry, looked up, the tested form may be a part): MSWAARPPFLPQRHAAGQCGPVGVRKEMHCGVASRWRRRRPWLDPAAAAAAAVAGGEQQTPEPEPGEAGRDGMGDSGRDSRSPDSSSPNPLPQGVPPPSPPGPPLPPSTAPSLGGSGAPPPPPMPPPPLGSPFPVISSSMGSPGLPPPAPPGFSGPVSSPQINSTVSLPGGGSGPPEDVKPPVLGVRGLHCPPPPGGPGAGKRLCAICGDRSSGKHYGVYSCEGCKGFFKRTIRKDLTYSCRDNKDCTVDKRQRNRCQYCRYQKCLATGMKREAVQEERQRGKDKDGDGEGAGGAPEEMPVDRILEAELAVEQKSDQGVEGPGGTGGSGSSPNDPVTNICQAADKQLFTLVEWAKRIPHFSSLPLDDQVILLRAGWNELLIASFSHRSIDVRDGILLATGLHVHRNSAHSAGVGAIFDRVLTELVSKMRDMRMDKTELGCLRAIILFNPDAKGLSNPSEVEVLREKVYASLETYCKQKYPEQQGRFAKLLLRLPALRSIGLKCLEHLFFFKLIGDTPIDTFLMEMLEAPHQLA

In the case of `OC(O)(C(F)C(O)(O)C(F)(F)F)C(F)(F)F`, the call in assay [1], in [2], in assay [3], in assay [4], in [5] and in assay [6] was inactive. Also, the result in assay [7] and in assay [8] was inactive.
In the case of `CCCCOC(=O)c1ccccc1`, the molecule was classed as inactive in assay [1], in assay [2], in assay [3], in assay [4], in assay [5] and in assay [9]. In addition, in assay [6], the outcome was inactive.
Take `O=C(O)c1cccc(C[C@@H]2COc3ccc(OCc4nc5cc(F)ccc5s4)cc3[C@@H]2O)c1`: the molecule was classed as inactive in [1], in assay [2], in assay [3], in [4], in assay [5] and in assay [9]. The result in assay [6] and in assay [7] was inactive.
For `CCc1ccc(O)c(C(C)(C)C)c1`, the half-maximal activity concentration (AC50) (commonly the concentration at which the activity in the assay is half-maximal) was 8.8 µM (active) in [1], 33.3 µM (active) in [2], 30.9 µM (active) in [4] and 30.4 µM (active) in assay [6]. Besides, the result in assay [10] and in [3] was inactive.
Take `FC(F)=C(F)C(F)(F)C(F)(F)C(F)(F)C(F)(F)C(F)(F)C(F)(F)F`: the result in assay [1], in assay [10], in [2], in assay [3], in assay [4] and in assay [6] was inactive. In addition, the result in assay [7] and in assay [8] was inactive.
Consider `OCCOCCOCCO`, for which the molecule was classed as inactive in [1], in assay [2], in [3], in assay [4], in assay [9] and in assay [7]. Moreover, in assay [8], the outcome was inactive.
Consider `NNC(=O)c1ccncc1`, for which the result in [10], in assay [2], in assay [3], in assay [4], in [5] and in [9] was inactive. The outcome in assay [6], in [7] and in assay [8] was inactive.
On to `COS(C)(=O)=O`, for which the molecule was classed as inactive in [1], in assay [2], in assay [3], in assay [4], in [9] and in assay [6]. Besides, the call in [8] was inactive.
For `OC[C@H]1O[C@@](CO)(O[C@H]2O[C@H](CO)[C@@H](O)[C@H](O)[C@H]2O)[C@@H](O)[C@@H]1O`, the call in assay [1], in assay [2], in assay [3], in assay [4], in assay [6] and in assay [7] was inactive.
With `Cc1nc(-c2ccccn2)ncc1C(=O)Nn1cc(C)c2cc(F)ccc21`, the result in [10], in [2], in assay [3], in assay [4], in [5] and in assay [6] was inactive. Also, the outcome in assay [7] and in assay [8] was inactive.
As for `OCCC(F)(F)C(F)(F)C(F)(F)C(F)(F)F`, the molecule was classed as inactive in assay [10], in assay [2], in assay [3], in assay [4], in assay [5] and in assay [9]. Also, the result in [6] and in assay [8] was inactive.
In the case of `CC1(C)C(=O)N(Cl)C(=O)N1Cl`, the outcome in assay [2], in assay [3], in [4], in [5], in assay [9] and in assay [6] was inactive.
Take `c1ccc2ncccc2c1`: the result in assay [2], in [3], in assay [4], in assay [6] and in assay [7] was inactive.
On to `CCCCCOC(C)=O`, for which the molecule was classed as inactive in assay [10], in assay [2], in [3], in assay [4], in [5] and in [6]. Further, in assay [8], the molecule was classed as inactive.
`O=c1[nH]cnc2c1ncn2[C@H]1CC[C@@H](CO)O1`: the outcome in [10], in assay [2], in assay [3], in assay [4], in assay [9] and in assay [6] was inactive. Moreover, the outcome in assay [7] was inactive.
`O=C(NO)C1(NS(=O)(=O)c2ccc(Oc3ccc(F)cc3)cc2)CCOCC1`: the molecule was called inactive in assay [10], in [2], in [3], in [4], in [9] and in [6]. The molecule was called inactive in assay [8].
In the case of `CCCCN1C(=O)[C@@H]([C@H](O)C2CCCCC2)NC(=O)C12CCN(Cc1ccc(Oc3ccc(C(=O)O)cc3)cc1)CC2`, the result in assay [2], in assay [3] and in [6] was inactive. Also, the results for the AC50 in assay [4] and in [9] were 14.9 µM (active) and 32.1 µM (active), respectively.
